Measurements as given in PubChem BioAssay (Tox21).
Values joined by “and” are separate entries in the source; they are usually repeats but may differ in a detail not shown here. Equal values may be shown once. Records with an inconclusive call do not appear. A number with no mark means an inactive call. Active and inactive are the calls of the source. Calls come from the whole dose curve; as a rule, active = well fitted cell-killing curve with a large enough effect in the repeat runs; inconclusive = weak or mixed curves, or effect the other way; inactive = flat fitted curve, though single readings scatter.

Assay: Caspase-3/7 induction in HepG2 cells by small molecules, qHTS cell viability counter screen (AID 1346981); note: nearly all actives have a fitted effect of over 30% in size
Conditions: CellTiter-Fluor fluorescence, 17 h; series mostly up to 92.4 µM; activity change, negative = cytotoxicity: at the top concentration
Excerpt: U.S. Tox21 Program National Center for Advancing Translational Sciences [NCATS] NIH Chemical Genomics Center [NCGC] U.S. Environmental Protection Agency [EPA] National Institutes of Environmental Health Sciences [NIEHS] National Toxicology Program [NTP] U.S. Food and Drug Administration [FDA] Tox21 Assay Overview: Apoptosis is a process of programmed cell death and plays a central role in the development of multicellular organisms. It is a highly regulated process and induces cell death by activating caspases, which are the members of cysteine aspartic acid-specific protease (caspase) family. Caspases involved in apoptosis are classified by their mechanism of action as initiator caspases (caspase-2, -8, -9 and -10) and executioner caspases (caspase-3, -6, and -7). Inhibition of apoptosis results in number of cancers, autoimmune diseases, inflammatory diseases and viral infection. To identify small molecule compounds that induce apoptosis, a homogeneous, luminescent Caspase-Glo 3/7 assay was used. Wild type HepG2 cells were used to screen Tox21 libraries for identifying caspase-3/7 activity inducers. Also cytotoxicity of the compounds was tested in parallel by measuring the cell viability using CellTiter-Fluor assay system in the same wells.
Tox21 Assay Protocol Summary: HepG2 cells were dispensed at 2,000 per well in 5uL of culture medium into white solid bottom 1536-well plates (Corning Life Sciences, Corning, NY) using a Multidrop Combi (Thermo Scientific, Waltham, MA) dispenser. The assay plates were incubated at 37 C and 5% CO2 for 5hr, and then 23nL of compounds dissolved in DMSO and positive control were transferred using a Pintool station ([…], San Diego, CA). The assay plates were incubated at 37C and 5% CO2 for 17hr. For cytotoxicity read, after 16hr incubation at 37C, 1uL CellTiter-Fluor reagent (Promega Corporation, Madison, WI) was added to each well of the assay plates using Flying Reagent Dispenser (FRD, Aurora Discovery, San Diego, CA). After 1hr incubation at 37C and 5% CO2, the fluorescence signal was quantified using a ViewLux plate reader (PerkinElmer, Shelton, CT).
% is set by controls: 0 for no effect and ±100 for the full control effect; potency is the fitted concentration of half-maximal effect.

Compound	Potency	activity change, negative = cytotoxicity
C=CC(=O)OCCOCCOCCOCCOC(=O)C=C	30.8 µM (active) and 27.1 µM (active)	
CC(C)O.CC(C)O.CCOC(=O)/C=C(\C)O.CCOC(=O)/C=C(\C)O.[Ti]		-3.34%
O=C(O)C1(C(=O)Nc2ccc(Cl)cc2Cl)CC1		-12.4%
Cc1ccc(C(C)OC(=O)C2(C)CCC(C(=O)O)C2(C)C)cc1 (stereo not given)		3.65% [at 42.5 µM]
CC(C)(C)Cl		2.24%
C=C1[C@H]2CC[C@@H]3[C@H]2C(C)(C)CCC[C@]13C		-1.6%
CCCCCCCCCc1ccc(OCCOCCO)cc1	20.4 µM (active)	
O=CC1CC=CCC1 (stereo not given)		0.808%
O=C(O)c1ccco1		1.61%
C#CCN(C)CCCOc1ccc(Cl)cc1Cl		3.18% [at 42.5 µM]
Nc1ccccc1S(=O)(=O)c1ccccc1		0.69%
CCCCCCCCO[C@@H]1O[C@H](CO)[C@@H](O)[C@H](O)[C@H]1O		4.96%
Clc1ccc(Cn2c(CN3CCCC3)nc3ccccc32)cc1		-12.8% [at 42.5 µM]
CN(C)CCN(Cc1ccccc1)c1ccccn1		-8.52% [at 42.5 µM]
CC1(c2ccccc2)OC(C(=O)O)=CC1=O (stereo not given)		3.78% [at 42.5 µM]
OCc1cc(C(O)CNCCCCCCOCCCCc2ccccc2)ccc1O (stereo not given)	26.6 µM (active)	
NCCCN1CCOCC1		6.36%
O=C(O)C1(C(=O)O)CCC1.[NH2-].[NH2-].[Pt+2]		5.57% [at 42.5 µM]
COc1cc(Cl)c(OC)cc1N		-0.716%
O=C(O)c1ccc(-n2nc(-c3ccccc3O)nc2-c2ccccc2O)cc1		-13.5% [at 42.5 µM]

Compound	Potency	activity change, negative = cytotoxicity
Brc1c2ccccc2cc2ccccc12		3.13%
CN(C)c1ccc(CCO)cc1		1.42%
COC(C)OC		-14.4%
Cc1ccc(N=Nc2c(O)c(C(=O)O)cc3ccccc23)c(S(=O)(=O)O)c1	29.7 µM (active)	
CCc1cc(C2=C(C(=O)O)N(c3ccccc3C(F)(F)F)S(=O)(=O)c3ccccc32)cc2c1OCO2	15.2 µM (active)	
CCCCC(=O)OCC(=O)[C@H]1[C@H](C)C[C@H]2[C@@H]3C[C@H](F)C4=CC(=O)C=C[C@]4(C)[C@@]3(F)[C@@H](O)C[C@@]21C		10.7% [at 42.5 µM]
CCCn1cnc2c1c(=O)n(CCCCC(C)=O)c(=O)n2C		6.72% [at 42.5 µM]
COC(C)(C)CCO		4.02%
CCC(=O)O[C@]1(C(=O)CCl)[C@@H](C)C[C@H]2[C@@H]3CCC4=CC(=O)C=C[C@]4(C)[C@@]3(F)[C@@H](O)C[C@@]21C		-0.546% [at 42.5 µM]
CC1=CC=C(C(C)C)CC1		6.33%
CC/C=C\CCOC(=O)CC		-0.489%
CCCC(=O)Nc1ccc(O)c(C(C)=O)c1		6.34% [at 42.5 µM]
OCCNCc1ccccc1		-2.25%
CN(C)CCCN1c2ccccc2Sc2ccccc21		-11.9% [at 42.5 µM]
C=CC(=O)OCCOc1ccccc1		-1.98%
c1cc(CCCc2ccncc2)ccn1		13.1%
NS(=O)(=O)c1ccc(N2CCCCS2(=O)=O)cc1		6.04% [at 42.5 µM]
CCCCCCCCCCCCCCCCCCOS(=O)(=O)O		-1.57%
CCCNCC(O)COc1ccccc1C(=O)CCc1ccccc1 (stereo not given)		-14.6% [at 42.5 µM]
C=CCOC(=O)CCC1CCCCC1		4.76%
